Assay results as given in PubChem BioAssay (NCI).
Values joined by “and” are separate entries in the source; they are usually repeats but may differ in a detail not shown here. Equal entries are not always repeated. This is part of a sample that, as a whole, favours compounds with a hit. Of some 79,000 tested, about 15% had one in any assay. The source holds several records for some structures; these can differ, active in one and inactive in another. Active and inactive are the calls of the source. Cut-off read from the data, not from the text of the source: active = growth inhibition above about 70%; inactive = the rest.

How the values were obtained:
[1] = NCI Yeast Anticancer Drug Screen. Data for the rad52 strain (AID 147);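 note: 0% = growth of vehicle-treated control cultures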; settings: S. cerevisiae rad52 mutant growth inhibition, stronger effect = higher value
Summary of the method: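 The repair-mutant yeast strain was incubated with compounds, then growth was read and inhibition derived relative to vehicle.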

[2] = NCI Yeast Anticancer Drug Screen. Data for the wt1 strain (AID 149);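 note: 0% = growth of vehicle-treated wt1 cultures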; settings: S. cerevisiae wt1 strain (SPY 50644) growth inhibition, stronger effect = higher value
Summary of the method: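 wt1 yeast, compound-treated; % growth inhibition vs vehicle control.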

[3] = NCI Yeast Anticancer Drug Screen. Data for the rad50EPP+ strain (AID 151);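 note: 0% = growth of vehicle-treated control cultures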; settings: S. cerevisiae rad50 mutant strain, stronger effect = higher value
Summary of the method: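 Vehicle-normalised growth inhibition; rad50EPP+ yeast strain, altered in DNA damage repair, compound-treated.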

[4] = NCI Yeast Anticancer Drug Screen. Data for the mgt1 strain (AID 153); settings: S. cerevisiae mgt1 mutant growth inhibition, stronger effect = higher value
Summary of the method: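 Vehicle-normalized growth inhibition is determined in mgt1 yeast, a strain selected for a defined alteration in DNA repair or cell cycle control.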

[5] = NCI Yeast Anticancer Drug Screen. Data for the rad50 strain (AID 155);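 note: 0% = growth of vehicle-only cultures of the same strain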; settings: S. cerevisiae rad50 strain growth inhibition, stronger effect = higher value
Summary of the method: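 Genetically altered yeast (DNA repair pathway); compound treatment; growth inhibition vs vehicle ctrl.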

[6] = NCI Yeast Anticancer Drug Screen. Data for the mec2-1 strain (AID 157); settings: S. cerevisiae mec2-1 strain, stronger effect = higher value
Summary of the method: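 Mutant yeast (mec2-1) grown with compound; growth inhibition relative to vehicle control reported.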

[7] = NCI Yeast Anticancer Drug Screen. Data for the rad14 strain (AID 159);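 note: 0% = growth of vehicle-treated control cultures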; settings: S. cerevisiae rad14 strain growth inhibition, stronger effect = higher value
Summary of the method: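 Test compounds were applied to a repair-deficient yeast strain. Its growth was then compared with that of cultures given vehicle alone, and inhibition was expressed relative to those controls.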

[8] = NCI Yeast Anticancer Drug Screen. Data for the sgs1 mgt1 strain (AID 161);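 note: 0% = growth of cultures given vehicle only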; settings: S. cerevisiae sgs1 mgt1 strain, stronger effect = higher value
Summary of the method: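 Growth of a repair-deficient yeast mutant was monitored after compound treatment and expressed as inhibition relative to vehicle-treated cultures.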

[9] = NCI Yeast Anticancer Drug Screen. Data for the CLN2oe strain (AID 163);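 note: 0% = growth of vehicle-only control cultures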; settings: S. cerevisiae CLN2oe strain, stronger effect = higher value
Summary of the method: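 Compounds are applied to yeast harbouring a defined cell-cycle control change; reduced growth compared with vehicle-treated controls gives the value.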

[10] = NCI Yeast Anticancer Drug Screen. Data for the cln2 rad14 strain (AID 165);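 note: 0% = growth equal to vehicle treated cultures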; settings: S. cerevisiae cln2 rad14 strain, stronger effect = higher value
Summary of the method: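 Readout is yeast growth inhibition versus vehicle-treated controls, using a strain with cln2 and rad14 alterations exposed to compound.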

[11] = NCI Yeast Anticancer Drug Screen. Data for the bub3 strain (AID 167); settings: S. cerevisiae bub3 mutant strain, stronger effect = higher value
Summary of the method: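 Yeast carrying a defined mutation is treated with each compound, and growth is compared with that of vehicle-exposed cells to give inhibition.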

[12] = NCI Yeast Anticancer Drug Screen. Data for the wt2 strain (AID 169);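 note: 0% = growth of vehicle-treated yeast cultures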; settings: S. cerevisiae wt2 strain growth inhibition, stronger effect = higher value
Summary of the method: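 Against vehicle-treated controls, the growth of yeast exposed to each compound was compared, and the inhibition was recorded.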

[13] = NCI Yeast Anticancer Drug Screen. Data for the mlh1 strain (AID 171);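 note: 0% = growth of vehicle-treated control cultures of the same strain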; settings: S. cerevisiae mlh1 strain growth inhibition, stronger effect = higher value
Summary of the method: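 Measured: yeast growth. Reference: vehicle-treated controls. Organism: strain with a defined alteration affecting DNA damage repair or cell cycle control, treated with compound.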

[14] = NCI Yeast Anticancer Drug Screen. Data for the sgs1 strain (AID 173);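 note: 0% = growth of vehicle-only control cultures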; settings: S. cerevisiae sgs1 mutant, stronger effect = higher value
Summary of the method: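 Each compound was added to cultures of the altered yeast strain. Growth was recorded, and inhibition was derived by comparison with vehicle controls.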

[15] = NCI Yeast Anticancer Drug Screen. Data for the rad18 strain (AID 177); settings: S. cerevisiae rad18 mutant growth inhibition, stronger effect = higher value
Summary of the method: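 Vehicle-treated cultures served as the baseline for scoring compound-induced growth inhibition in DNA-repair-mutant yeast.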

[16] = NCI Yeast Anticancer Drug Screen. Data for the mlh1 rad18 strain (AID 175); settings: S. cerevisiae mlh1 rad18 strain growth inhibition, stronger effect = higher value
Summary of the method: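 Genetically defined yeast (DNA repair-deficient) exposed to compounds; growth inhibition determined relative to vehicle.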

[17] = at 5.0 µM (retest, dose inferred, filed as 0.5)
[18] = at 50.0 µM (retest, dose inferred, filed as 5.0)

Measured: growth inhibition

Brc1ccccc1-c1ncc(-c2ccccc2)o1
active: [4]; at 33.0 µM 73% | [4]; at 100.0 µM 78% | [5]; [18] 81% | [5]; at 50.0 µM 72.2% | [5]; at 100.0 µM 70% | [6]; [18] 98% | [6]; at 100.0 µM 76% | [7]; at 100.0 µM 80% | [8]; at 50.0 µM 71.4% | [11]; at 33.0 µM 74% | [11]; [18] 82% | [11]; at 50.0 µM 71.2% | [11]; at 100.0 µM 76% | [15]; at 33.0 µM 75% | [15]; at 100.0 µM 78%
inactive: [1]; at 1.2 µM -7% | [1]; at 3.7 µM -3% | [1]; at 11.0 µM 19% | [1]; at 33.0 µM 42% | [1]; at 100.0 µM 55% | [2]; at 1.2 µM -12% | [2]; at 3.7 µM -26% | [2]; at 11.0 µM -12% | [2]; at 33.0 µM 21% | [2]; at 100.0 µM 44% | [3]; at 1.2 µM -14% | [3]; at 3.7 µM 10% | [3]; at 11.0 µM -1% | [3]; at 33.0 µM 38% | [3]; at 100.0 µM 62% | [4]; at 1.2 µM 15% | [4]; at 3.7 µM 27% | [4]; at 11.0 µM 33% | [5]; at 1.2 µM -1% | [5]; at 3.7 µM -2% | [5]; [17] 42% | [5]; at 11.0 µM 24% | [5]; at 33.0 µM 66% | [6]; at 1.2 µM 7% | [6]; at 3.7 µM -23% | [6]; [17] 42% | [6]; at 11.0 µM -10% | [6]; at 33.0 µM 40% | [6]; at 50.0 µM 47.1% | [7]; at 1.2 µM -43% | [7]; at 3.7 µM -36% | [7]; at 11.0 µM -16% | [7]; at 33.0 µM 55% | [8]; [17] -18% | [8]; [18] 61% | [9]; at 1.2 µM 0% | [9]; at 3.7 µM -8% | [9]; at 11.0 µM 3% | [9]; at 33.0 µM 6% | [9]; at 100.0 µM 5% | [10]; [17] 33% | [10]; [18] 68% | [10]; at 50.0 µM 37.9% | [11]; at 1.2 µM 15% | [11]; at 3.7 µM 6% | [11]; [17] 40% | [11]; at 11.0 µM 52% | [12]; at 1.2 µM -46% | [12]; at 3.7 µM -43% | [12]; at 11.0 µM -35% | [12]; at 33.0 µM 21% | [12]; at 100.0 µM 43% | [13]; at 1.2 µM -4% | [13]; at 3.7 µM -13% | [13]; at 11.0 µM 15% | [13]; at 33.0 µM 47% | [13]; at 100.0 µM 60% | [14]; at 1.2 µM -1% | [14]; at 3.7 µM -17% | [14]; at 11.0 µM 7% | [14]; at 33.0 µM 50% | [14]; at 100.0 µM 60% | [15]; at 1.2 µM -7% | [15]; at 3.7 µM 0% | [15]; at 11.0 µM 51%

O=[N+]([O-])c1cc(S(=O)(=O)Nc2ccccc2)ccc1Nc1ccccc1
active: [1]; at 11.0 µM 95% | [1]; at 33.0 µM 91% | [1]; at 100.0 µM 76% | [2]; at 11.0 µM 94% | [2]; at 33.0 µM 91% | [2]; at 100.0 µM 81% | [4]; at 11.0 µM 89% | [4]; at 33.0 µM 92% | [4]; at 100.0 µM 82% | [5]; at 11.0 µM 93% | [5]; at 33.0 µM 89% | [5]; [18] 94% | [5]; at 50.0 µM 80% | [5]; at 100.0 µM 75% | [6]; at 11.0 µM 93% | [6]; at 33.0 µM 89% | [6]; [18] 96% | [6]; at 50.0 µM 81.2% | [6]; at 100.0 µM 78% | [7]; at 11.0 µM 89% | [7]; at 33.0 µM 89% | [7]; at 100.0 µM 77% | [8]; [18] 91% | [8]; at 50.0 µM 85.5% | [9]; at 11.0 µM 94% | [9]; at 33.0 µM 89% | [9]; at 100.0 µM 76% | [10]; [18] 91% | [10]; at 50.0 µM 80.2% | [11]; at 11.0 µM 94% | [11]; at 33.0 µM 91% | [11]; [18] 86% | [11]; at 50.0 µM 76.2% | [11]; at 100.0 µM 76% | [12]; at 11.0 µM 92% | [12]; at 33.0 µM 92% | [12]; at 100.0 µM 83% | [13]; at 11.0 µM 90% | [13]; at 33.0 µM 91% | [13]; at 100.0 µM 79% | [16]; [18] 98% | [16]; at 50.0 µM 77.7% | [15]; at 11.0 µM 95% | [15]; at 33.0 µM 91% | [15]; at 100.0 µM 79%
inactive: [1]; at 1.2 µM 0% | [1]; at 3.7 µM 13% | [2]; at 1.2 µM -16% | [2]; at 3.7 µM -19% | [3]; at 1.2 µM 2% | [3]; at 3.7 µM 2% | [3]; at 11.0 µM 23% | [3]; at 33.0 µM 19% | [3]; at 100.0 µM 3% | [4]; at 1.2 µM -18% | [4]; at 3.7 µM 11% | [5]; at 1.2 µM 11% | [5]; at 3.7 µM 28% | [5]; [17] 51% | [6]; at 1.2 µM 18% | [6]; at 3.7 µM 19% | [6]; [17] 39% | [7]; at 1.2 µM -26% | [7]; at 3.7 µM -29% | [8]; [17] 2% | [9]; at 1.2 µM 14% | [9]; at 3.7 µM -1% | [10]; [17] 68% | [11]; at 1.2 µM 15% | [11]; at 3.7 µM 40% | [11]; [17] -7% | [12]; at 1.2 µM -28% | [12]; at 3.7 µM -18% | [13]; at 1.2 µM -26% | [13]; at 3.7 µM -15% | [16]; [17] 33% | [15]; at 1.2 µM -3% | [15]; at 3.7 µM 18%

Cc1sc2ccc3ccccc3c2[n+]1C
active: [1]; at 100.0 µM 94% | [2]; at 100.0 µM 94% | [4]; at 100.0 µM 79% | [5]; at 50.0 µM 82.6% and 95.2% | [5]; at 100.0 µM 83%
inactive: [1]; at 1.2 µM -3% | [1]; at 3.7 µM -14% | [1]; at 11.0 µM -17% | [1]; at 33.0 µM 3% | [2]; at 1.2 µM -21% | [2]; at 3.7 µM -19% | [2]; at 11.0 µM -24% | [2]; at 33.0 µM -8% | [3]; at 1.2 µM -23% | [3]; at 3.7 µM -10% | [3]; at 11.0 µM -40% | [3]; at 33.0 µM -25% | [3]; at 100.0 µM 10% | [4]; at 1.2 µM -9% | [4]; at 3.7 µM -12% | [4]; at 11.0 µM -17% | [4]; at 33.0 µM 13% | [5]; at 1.2 µM 7% | [5]; at 3.7 µM 27% | [5]; [17] 44% and -15% | [5]; at 11.0 µM 12% | [5]; at 33.0 µM 15% | [6]; at 1.2 µM -31% | [6]; at 3.7 µM -36%
77% (active) and -4% (inactive): [5]; [18]
